Screening data from PubChem BioAssay.
aGal spleen mod: inhibitors or activators of human alpha-galactosidase in spleen homogenate. AID 2107. Potency, µM (top dose mostly 80 µM), inactives show top-dose activity change, negative = inhibition, most hits filed as inhibitors. human spleen homogenate, 4MU-alpha-Gal fluorescence, 40 min. actives 0.008% (n = 240,000). P06280;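 also: potency is read from the fitted curve at half-maximal effect; 0% = enzyme with vehicle and -100% = no enzyme basal signal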
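Fluorogenic readout (Ex 365/Em 440 nm) of 4-methylumbelliferone released from 1 mM 4-MU-alpha-galactoside by spleen homogenate, 40 min at 37C, pH 5.0. Data normalized to no-enzyme and enzyme controls; Hill-equation AC50 from compound titrations.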
GLA inh pH 4.5: inhibitors of human alpha-galactosidase A at pH 4.5 | AID 1467 | P06280 | 230,000 tested, under 10 active | activity change, negative = inhibition, % at 105 µM | purified enzyme, 4-MU-alpha-Gal fluorescence, pH 4.5;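 also: 0% = full activity with enzyme and -100% = basal without enzyme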
Target sequence (P06280 whole entry, looked up): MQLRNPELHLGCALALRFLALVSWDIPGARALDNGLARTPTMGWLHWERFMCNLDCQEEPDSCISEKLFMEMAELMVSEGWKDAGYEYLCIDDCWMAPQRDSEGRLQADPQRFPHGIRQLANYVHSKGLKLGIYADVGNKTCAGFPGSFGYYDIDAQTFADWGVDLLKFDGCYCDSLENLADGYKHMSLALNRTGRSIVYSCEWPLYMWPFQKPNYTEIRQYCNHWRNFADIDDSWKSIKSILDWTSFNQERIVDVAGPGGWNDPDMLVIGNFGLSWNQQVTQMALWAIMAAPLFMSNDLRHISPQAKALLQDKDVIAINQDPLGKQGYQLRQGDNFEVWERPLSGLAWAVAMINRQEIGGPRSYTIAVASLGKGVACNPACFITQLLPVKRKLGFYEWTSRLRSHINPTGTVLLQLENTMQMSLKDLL
N370S GC: N370S glucocerebrosidase modulation, Gaucher chaperone candidate. N370S GC spleen homogenate, 4MU-glucoside fluorescence. Potency, µM (top dose mostly 59.4 µM), for the others: top-dose activity change, negative = inhibition, actives largely listed as inhibitors. actives 0.092% (n = 330,000). AID 2101;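 also: potency is read from the fitted curve at half-maximal effect; 0% = full enzyme activity and -100% = no enzyme basal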
GAA spleen mod: lysosomal alpha-glucosidase (human) modulation; P10253; human spleen homogenate, 4-MU-alpha-glucoside fluorescence; Potency, µM (titrated, usually from 79.9 µM), without a hit: at the top dose activity change, negative = inhibition, most hits filed as inhibitors; actives 0.006% (n = 240,000); AID 2112;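 also: potency is read from the fitted curve at half-maximal effect; 0% = enzyme with vehicle and -100% = no enzyme basal signal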
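Compounds were titrated against alpha-glucosidase in spleen homogenate at pH 5.0, with 1 mM 4-methylumbelliferyl substrate for 40 min at 37 C. Reactions were quenched with pH 10 NaOH/glycine and fluorescence measured.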
GAA inh: blocks human lysosomal alpha-glucosidase; P10253; purified human GAA, 4-MU-alpha-glucoside fluorescence; Potency, µM (titrated, usually from 76.9 µM), for inactives: at the top dose activity change, negative = inhibition, usual class: inhibitors; actives 0.005% (n = 200,000);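 also: potency is read from the fitted curve at half-maximal effect; plate controls were uninhibited enzyme wells for no effect and no-enzyme background for full effect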
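AC50 values come from Hill fits of compound titrations (up to 77 uM) against 4 nM human enzyme. Substrate 4-methylumbelliferyl-alpha-D-pyranoside at 400 uM, pH 5.0 citrate buffer, 20 min room temperature; fluorescence Ex 365/Em 440 after alkaline stop.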
GAA glycogen: alters human alpha-glucosidase cleavage of glycogen | P10253 | recombinant GAA, glycogen substrate, Amplex Red glucose oxidase fluorescence | Potency, µM (series often up to 76.4 µM), inactives show at the top dose activity change, negative = inhibition, usual class: inhibitors | actives 0.38% (n = 300,000) | AID 2100;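 also: potency is read from the fitted curve at half-maximal effect; 0% = full enzyme reaction and -100% = no-enzyme basal signal; the screen sought inhibitors and activators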
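Recombinant enzyme (4 nM final) with compounds titrated up to 77 uM and bovine liver glycogen (30 ug) in citrate pH 5.0, 0.01% Tween-20, 37 C 40 min. Released glucose detected by Amplex Red/glucose oxidase (Ex 573/Em 610); AC50 from Hill fits.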
The depositor's hits bear a star; [ ] = another dose, or the depositor's remark. Rows were chosen to be rich in hits. Some 0.43% of all compounds tested hit in one or more screens of this group. Calls follow the shape of the dose curve; as a rule, active = well fitted curve in the direction sought with a large enough effect; inconclusive = small, poorly fitted or top-dose-only effect, or another doubt; inactive = no such curve, though single readings can be large; an effect the other way counts as inactive or inconclusive.

For COc1cccc(/C=N/Nc2ccc(S(=O)(=O)O)cc2)c1O the results were aGal spleen mod -3%, GLA inh pH 4.5 6, N370S GC -4%, GAA spleen mod 1%, GAA inh 5% and GAA glycogen 7.9µM*.
For COc1ccccc1N1CCN(CCn2c(=O)c3c(c4ccccc4n3C)n(C)c2=O)CC1 the results were aGal spleen mod 7%, N370S GC 10% and GAA spleen mod 7%.
COc1cc(C2Nc3ccc4ncccc4c3C3=C2C(=O)CCC3)cc(OC)c1O (stereo unspecified) was read as aGal spleen mod -8%, GLA inh pH 4.5 -7, N370S GC -3%, GAA spleen mod -5%, GAA inh -3% and GAA glycogen 45µM*.
For CCCCCC(O)c1ccc([C@H]2CCC(=O)[C@@H]2CCCCCCC(=O)O)cc1 (stereo partly specified) the results were aGal spleen mod 2%, N370S GC -5% and GAA spleen mod 5%.
Screening CC(CC(C)(C)C)CP(=O)(O)CC(C)CC(C)(C)C (stereo unspecified) returned aGal spleen mod 6%, N370S GC -1% and GAA spleen mod -1%.
For COc1ccc2[nH]cc(CCNc3nc(-c4ccoc4)nc4ccccc34)c2c1 the results were aGal spleen mod 1%, GLA inh pH 4.5 -10, N370S GC 16µM* and GAA spleen mod -12%.
Screening Nc1nonc1N/N=C\c1ccccc1 returned aGal spleen mod -3%, GLA inh pH 4.5 3, N370S GC -10%, GAA spleen mod 0% and GAA glycogen -24%.
`Cc1c(Cc2ccccc2)c(=O)oc2c(O)c(O)ccc12` gave aGal spleen mod 1%, GLA inh pH 4.5 5, N370S GC -10%, GAA spleen mod 3%, GAA inh -9% and GAA glycogen 5µM*.
For Cc1cccc(C)c1NC(=O)CSCC(=O)c1ccc(O)c(O)c1 the results were aGal spleen mod -4%, GLA inh pH 4.5 -2, N370S GC 2%, GAA spleen mod -10%, GAA inh -20% and GAA glycogen 11µM*.
For Cc1ccc(NC(=O)CCS(=O)(=O)c2ccc3c(c2)NC(=O)C(C)S3)cc1Cl (stereo unspecified) the results were N370S GC 7.9µM*.
For CCOC(=O)N1CCN(c2ccccc2O)CC1 the results were aGal spleen mod 1%, GLA inh pH 4.5 2, N370S GC -1%, GAA spleen mod -5%, GAA inh -5% and GAA glycogen 11µM*.
Screening COc1ccc(-c2nc(-c3ccccc3)c(-c3cc([N+](=O)[O-])ccc3C)[nH]2)cc1O returned aGal spleen mod 4%, GLA inh pH 4.5 inconclusive, N370S GC -23%, GAA spleen mod -4%, GAA inh 1% and GAA glycogen -25%.
COc1ccc(CCN2CCC[C@H](CN3CCc4cc(OC)c(OC)cc4CC3=O)C2)cc1OC was read as aGal spleen mod -9%, N370S GC -7% and GAA spleen mod -2%.
For C=C[C@@]1(C)CC[C@H]2C(=CC[C@@H]3[C@]2(C)CCC[C@@]3(C)C(=O)O)C1 the results were aGal spleen mod 17%, N370S GC -3% and GAA spleen mod 2%.
For Cc1ccc(-c2nc3ncccn3c2NC2CCCCC2)o1 the results were aGal spleen mod -1%, GLA inh pH 4.5 -2, N370S GC -26%, GAA spleen mod -8%, GAA inh -2% and GAA glycogen 28µM*.
CC(C)[C@H](N)C(=O)N[C@@H](CCC(N)=O)C(=O)NCC(=O)N[C@@H](CCC(=O)O)C(=O)N[C@@H](CCC(=O)O)C(=O)N[C@@H](CO)C(=O)N[C@@H](CC(N)=O)C(=O)N[C@@H](CC(=O)O)C(=O)N[C@@H](CCCCN)C(=O)O was read as aGal spleen mod -1%, N370S GC -14% and GAA spleen mod 7%.
`O=c1oc2ccc(Cl)cc2nc1/C=C(\O)c1ccco1` gave aGal spleen mod 5%, GLA inh pH 4.5 -8, N370S GC -14%, GAA spleen mod 1% and GAA glycogen 7.1µM*.
